Results: PubChem BioAssay (Tox21)
“And” between values parts separate entries of the source, which are not always exact repeats. Equal values may be shown once. Inconclusive results are not listed. Where a call stands in place of a potency, no number is given. A structure can be active in one record and inactive in another. The source made the active and inactive calls. The call rests on the fitted dose curve; in most records, active means well fitted activation curve with a large enough effect in the repeat runs; inconclusive means weak or mixed curves; inactive means no such curve, though single readings can be large or run the other way.
Potency means the concentration at half of the fitted maximal effect.

The compounds below were run against Nuclear receptor subfamily 1 group I member 2 (Homo sapiens) (UniProt O75469) (assay: Human pregnane X receptor (PXR) small molecule agonists, qHTS assay (AID 1346982; further: nearly all actives have a fitted effect of over 35% in size)). Conditions: PXR-Luc HepG2, CYP3A4 luciferase reporter, 24 h; series mostly up to 92.4 µM.
Nuclear receptor subfamily 1 group I member 2 (Homo sapiens), sequence (O75469 whole entry, looked up): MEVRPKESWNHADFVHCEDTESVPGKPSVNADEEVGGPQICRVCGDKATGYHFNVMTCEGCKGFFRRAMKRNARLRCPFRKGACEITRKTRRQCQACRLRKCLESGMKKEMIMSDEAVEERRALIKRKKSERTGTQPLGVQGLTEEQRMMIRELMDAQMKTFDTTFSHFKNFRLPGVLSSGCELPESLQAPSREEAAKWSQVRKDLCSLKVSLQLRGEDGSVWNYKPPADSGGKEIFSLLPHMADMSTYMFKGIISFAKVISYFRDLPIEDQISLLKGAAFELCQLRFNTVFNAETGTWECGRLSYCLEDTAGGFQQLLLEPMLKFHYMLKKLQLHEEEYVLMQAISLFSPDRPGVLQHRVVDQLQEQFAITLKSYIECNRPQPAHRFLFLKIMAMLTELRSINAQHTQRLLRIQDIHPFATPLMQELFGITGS
Source text: National Center for Advancing Translational Sciences [NCATS]
NIH Chemical Genomics Center [NCGC]
U.S. Environmental Protection Agency [EPA]
National Institutes of Environmental Health Sciences [NIEHS]
National Toxicology Program [NTP]
The human pregnane X receptor (hPXR) regulates the expression of several drug metabolizing enzymes and induction of these proteins is a major mechanism for developing drug resistance in cancer. One such key enzyme catalyzing the drug metabolism is cytochrome P450 3A4 (CYP3A4). Changes in CYP3A4 expression affect drug metabolism, thereby reducing the therapeutic efficacy and altering toxicological response to a drug and which finally causes adverse drug interaction. To screen Tox21 libraries for compounds that activate hPXR-mediated CYP3A4 gene expression, PXR-Luc HepG2 cells were used.
PXR-Luc HepG2 cells were dispensed at 2,000 per well in 5uL of assay medium containing 5% charcoal-stripped FBS into white solid bottom 1536-well plates (Corning Life Sciences, Corning, NY) using a Multidrop Combi (Thermo Scientific, Waltham, MA) dispenser. The assay plates were incubated at 37 C and 5% CO2 for 5hr, and then 23nL of compounds dissolved in DMSO and positive control were transferred using a Pintool station (Wako, San Diego, CA). The assay plates were incubated at 37C and 5% CO2 for 24hr. For luciferase read, 4uL of ONE-Glo reagent (Promega Corporation, Madison, WI) was added to each well of the assay plates using Flying Reagent Dispenser (FRD, Aurora Discovery, San Diego, CA) and incubated the assay plates at room temperature for 30min. The luminescence signal was quantified using a ViewLux plate reader (Perkin Elmer, Shelton, CT).
For `BrCBr`, the Potency was “inactive”. With `CCCCCCCCCCCCCN1CC(C)OC(C)C1` (stereo not given) the Potency was “inactive”. `Oc1ccc(C(c2ccc(O)cc2)(C(F)(F)F)C(F)(F)F)cc1` was tested, and the Potency was 24.2 µM (active) and 27.3 µM (active). In the case of `Nc1c(Oc2ccccc2)cc(O)c2c1C(=O)c1ccccc1C2=O`, the Potency is reported as 10.6 µM (active). `[Cl][Sb]([Cl])[Cl]` was tested, and the Potency was 27.3 µM (active). With `C=CC(=O)N(C)C` the Potency was “inactive”. `c1ccc(Nc2ccc3ccccc3c2)cc1` was tested, and the Potency was 30.5 µM (active) and 21.7 µM (active). `ClCc1ccc(Cl)cc1Cl` was tested, and the Potency was “inactive”. With `CCCCCCCCCCCCCCCC[n+]1ccccc1` the Potency was 10.1 µM (active) and inactive and 12 µM (active). In the case of `C=CCOC(N)=O`, the Potency is reported as “inactive”. With `CCCCOP(=O)(CCCC)OCCCC` the Potency was “inactive”. For `CCOP(=S)(OCC)SCCS(=O)(=O)CC`, the Potency was “inactive”. With `COP(=O)(CCC(=O)NCO)OC` the Potency was “inactive”. With `CCOP(=S)(OCC)SCS(=O)(=O)CC` the Potency was “inactive”. In the case of `CC(C)(C)c1cc([N+](=O)[O-])cc(C(C)(C)C)c1O`, the Potency is reported as 5.45 µM (active). In the case of `CCN(CC)c1c([N+](=O)[O-])cc(C(F)(F)F)c(N)c1[N+](=O)[O-]`, the Potency is reported as 6.86 µM (active). With `Cc1c(Cl)c(=O)oc2cc(OP(=O)(OCCCl)OCCCl)ccc12` the Potency was 11.9 µM (active). With `CCOC(=O)C1(c2ccccc2)CCN(CCC(C#N)(c2ccccc2)c2ccccc2)CC1` the Potency was 3.35 µM (active). `COCC(=O)N(c1c(C)cccc1C)[C@H](C)C(=O)OC` was tested, and the Potency was “inactive”. For `Nc1ccc(Cl)cc1C(=O)c1ccccc1`, the Potency was 61.1 µM (active). In the case of `N#Cc1ccccc1Cl`, the Potency is reported as “inactive”. For `Nc1ccc([N+](=O)[O-])cc1Cl`, the Potency was “inactive”. With `CCc1nn(C)c(C(=O)NCc2ccc(C(C)(C)C)cc2)c1Cl` the Potency was 27.3 µM (active). In the case of `CCCN(CC)CC1COC2(CCC(C(C)(C)C)CC2)O1` (stereo not given), the Potency is reported as “inactive”. In the case of `C[C@]12CC[C@H](O)C[C@H]1CC[C@@H]1[C@@H]2C[C@@H](O)[C@]2(C)[C@@H](C3=CC(=O)OC3)CC[C@]12O`, the Potency is reported as 2.17 µM (active). `COP(N)(=S)OC` was tested, and the Potency was “inactive”. For `CC[C@H]1C[C@@H]2C[C@H]3c4[nH]c5ccc(OC)cc5c4CCN(C2)[C@@H]13`, the Potency was “inactive”. In the case of `c1ccc2cc3c(cc2c1)-c1cccc2cccc-3c12`, the Potency is reported as 2.4 µM (active). `CC(C)CC(C)N` (stereo not given) was tested, and the Potency was “inactive”. With `O=[N+]([O-])c1ccc(Oc2ccc(C(F)(F)F)cc2[N+](=O)[O-])cc1` the Potency was 17.2 µM (active). With `O=C(O)C1C2CCC(O2)C1C(=O)O` (stereo not given) the Potency was “inactive”. In the case of `Nc1ccc(Sc2ccc(N)cc2)cc1`, the Potency is reported as 34.4 µM (active). With `COS(=O)(=O)c1ccc(C)cc1` the Potency was “inactive”. In the case of `BrC(Br)Br`, the Potency is reported as “inactive”. In the case of `N#CCc1ccc(Cl)cc1`, the Potency is reported as “inactive”. For `Brc1c(Br)c(Br)c(Oc2c(Br)c(Br)c(Br)c(Br)c2Br)c(Br)c1Br`, the activation was -0.0764% [at 19 µM] (inactive). For `COc1ccc(N)cc1N`, the Potency was 11.2 µM (active) and 33 µM (active). With `CCC(C)c1cc([N+](=O)[O-])cc([N+](=O)[O-])c1OC(=O)C=C(C)C` (stereo not given) the Potency was 61.1 µM (active). For `CC(C)(C)c1ccc(CSc2cnn(C(C)(C)C)c(=O)c2Cl)cc1`, the Potency was “inactive”. With `O=C(O)COc1nc(Cl)c(Cl)cc1Cl` the Potency was “inactive”.
